High-throughput results: PubChem, The Scripps Research Institute Molecular Screening Center
A selection: hits, their analogues and other compounds. The true share with any hit is near 3.5%.
FBW7 activator: human FBW7 E3 ligase activation, primary screen; Q969H0; 650,000 compounds, 0.13% hits; AlphaScreen FBW7–phospho-cyclin E peptide binding, activator screen; normalized activity (activation), % at 26.1 µM; in the data active = normalized activity above about 1.9%;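 note: purified mutant Fbw7 with reduced substrate affinity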
TEAD-YAP inh: TEAD-YAP interaction inhibition; AID 1259422; inhibition, % at 9.12 µM; 640,000 compounds, 1.4% hits; HEK-TIYL cells, TEAD-Gal4/YAP UAS-luciferase luminescence; in the data active = inhibition above about 32%
GPR151 ag: activates the human receptor GPR151. PathHunter beta-arrestin GPR151 cells, luminescence. 650,000 compounds, 1% hits. activation, % at 11.2 µM. Q8TDV0; in the data active = activation above about 4.9%
MITF inh: blocks human microphthalmia-associated transcription factor; inhibition, % at 2.6 µM; AID 1259374; 650,000 compounds, 0.91% hits; AlphaScreen MITF homodimerization, bead proximity signal; O75030; in the data active = inhibition above about 50%
Target sequence (O75030 whole entry, looked up): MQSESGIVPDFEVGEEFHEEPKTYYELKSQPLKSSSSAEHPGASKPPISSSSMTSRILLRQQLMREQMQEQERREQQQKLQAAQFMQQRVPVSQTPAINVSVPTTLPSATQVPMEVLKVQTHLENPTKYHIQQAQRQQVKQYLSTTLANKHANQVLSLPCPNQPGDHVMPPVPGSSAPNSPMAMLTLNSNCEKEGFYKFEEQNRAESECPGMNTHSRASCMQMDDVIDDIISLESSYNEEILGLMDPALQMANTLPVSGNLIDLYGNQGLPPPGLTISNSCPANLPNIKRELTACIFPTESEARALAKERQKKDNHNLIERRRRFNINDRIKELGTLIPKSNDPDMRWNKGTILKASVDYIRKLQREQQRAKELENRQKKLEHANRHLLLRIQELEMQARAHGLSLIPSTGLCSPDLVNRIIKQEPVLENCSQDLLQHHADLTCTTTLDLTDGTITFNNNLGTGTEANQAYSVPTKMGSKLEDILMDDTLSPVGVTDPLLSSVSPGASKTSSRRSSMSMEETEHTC
GPR151 confirm: confirmation of human GPR151 activators. activation, % at 11.2 µM. GPR151 PathHunter beta-arrestin cells, luminescence, 90 min; % of EA-reagent control over plate median. shares compounds with GPR151 ag. AID 1508609. 6,700 tested, under 10 active;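 active = mean percent activation across replicates above the confirmation screen cutoff of 4.91%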
GPR119 counter: GPR119 activation, counter-screen for GPR151 activators. shares compounds with GPR151 ag. GPR119 PathHunter beta-arrestin cells, luminescence, 90 min; 0 = compound-well median, 100 = enzyme-acceptor control. activation, % at 11.2 µM. 6,700 compounds, 0.3% hits. AID 1508611;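 active = mean percent activation in the counterscreen above 29.09%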;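 note: counterscreen on off-target GPR119 to flag nonselective hits from the GPR151 activator screen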
Each line names hits and unclear results; the compound was inactive in the other large screens (follow-up assays come after a bar, where shown); ! = not active in a repeat.

CC(C)c1ccc(Cn2ccc3c4c(N)nc(NC5CC5)nc4ccc32)cc1	GPR151 ag 6.5 (no result: TEAD-YAP inh) | GPR151 confirm 6.5 | GPR119 counter 105.6
c1ccc(-c2ccc(CN3CCSCC3)cc2)cc1	none
COc1ccc(C)cc1S(=O)(=O)NC1CCCCCC1	none
COc1cccc(N2C(=O)NC(=O)/C(=C/c3ccc(O)c(O)c3)C2=O)c1	GPR151 ag 5.1 | GPR151 confirm inactive | GPR119 counter inactive
Cc1cc(OCC(=O)NCc2nc(-c3ccccc3)no2)cc(C)c1Br	GPR151 ag 10.9 | GPR151 confirm inactive | GPR119 counter inactive
Cc1ccnc(NC(c2ccc(O)cc2)c2ccc3cccnc3c2O)c1 (stereo unspecified)	none
O=C(Nc1ccc(Cl)cc1)c1cc(Br)cs1	none
CCOc1cc(CC(=O)N[C@@H](CC(C)C)c2ccccc2N2CCCCC2)ccc1C(=O)O	GPR151 ag 7.1! | GPR151 confirm inactive | GPR119 counter inactive
COc1cccc(-c2ccc3nnc(SC)n3n2)c1	none
CCN1CCN(C(CC(C)C)c2nnnn2Cc2ccc3c(c2)OCO3)CC1 (stereo unspecified)	GPR151 ag 5.3 | GPR151 confirm inactive | GPR119 counter inactive
C=CCN(c1ccc(C(=O)Nc2ccc(Cl)cc2)cc1)S(C)(=O)=O	GPR151 ag 9.2 | GPR151 confirm inactive | GPR119 counter inactive
O=c1c2sc(=S)n(CCc3ccccc3)c2nc(SCc2nc3ccccc3[nH]2)n1C1CCCCC1	none
Cc1cc(C)nc(/N=C(\N)Nc2ccc([N+](=O)[O-])cc2C)n1	none
CCOC(=O)c1cnc2ccc(OCC)cc2c1Nc1cccc(OC)c1	none
Nc1nnc(SCC(=O)OCC(=O)Nc2ccc(Br)cc2F)s1	GPR151 ag 6.2 | GPR151 confirm inactive | GPR119 counter inactive
Cc1cccc(NC(=O)C2CCCN(S(=O)(=O)c3ccc4[nH]c(=O)ccc4c3)C2)n1 (stereo unspecified)	GPR151 ag 5.3 | GPR151 confirm inactive | GPR119 counter inactive
COC(=O)c1cc(CNC(=O)C(C)C)cc(NS(=O)(=O)c2ccccc2Cl)c1	GPR151 ag 5.6 | GPR151 confirm inactive | GPR119 counter inactive
Cc1ccc(NC(=O)C2CCCN(S(=O)(=O)c3ccc4c(c3)oc(=O)n4C)C2)cc1 (stereo unspecified)	none
COC(=O)c1ccc(OC(=O)C2CC(=O)N(c3ccc(C)cc3C)C2)cc1 (stereo unspecified)	GPR151 ag 5.0 | GPR151 confirm inactive | GPR119 counter inactive
NCCCC[C@@H]1NC(=O)[C@H]2CN(C(=O)NCc3ccccc3)CCN2C1=O	none
CCCC(=O)ON1C(=O)c2cccc3cccc(c23)C1=O	GPR151 ag 5.5 | GPR151 confirm inactive | GPR119 counter inactive
Cc1cc(C(F)(F)F)c(C#N)c(SCC(=O)Nc2ccc(F)cc2)n1	none
O=C(Cn1nnc(-c2ccc([N+](=O)[O-])cc2)n1)NCC1CC1	GPR151 ag 5.9 | GPR151 confirm inactive | GPR119 counter inactive
O=C(Cc1noc2ccccc12)NCc1ccc(Cl)cc1	none
COc1ccc(-c2noc(CNC(=O)Cc3ccc(OC)c(OC)c3)n2)cc1	GPR151 ag 5.1 | GPR151 confirm inactive | GPR119 counter inactive
COc1ccc(NC(=O)C2(N(Cc3ccccc3)C(=O)Cc3nc(N)n[nH]3)CCCCC2)cc1	none
O=C(Cc1ccc(Cl)cc1)Nc1ccc([N+](=O)[O-])cc1O	none
O=C(CSc1nc(Nc2ccc3c(c2)OCO3)c2ccccc2n1)c1ccccc1	GPR151 ag 5.3 | GPR151 confirm inactive | GPR119 counter inactive
COc1ccc(C[C@@H]2NC(=O)[C@H]3CN(C(=O)Oc4ccc(F)cc4)CCN3C2=O)cc1	none
O=C(Nc1c(F)cc(F)cc1Br)c1cc(S(=O)(=O)N2CCC3(CC2)OCCO3)ccc1F	none
CCOc1ccc(CNC(=O)c2cc(=O)[nH]c3ccccc23)cc1	GPR151 ag 5.0 | GPR151 confirm inactive | GPR119 counter inactive
Cc1cccc(NC(=O)NCc2noc3ccccc23)n1	GPR151 ag 5.6 | GPR151 confirm inactive | GPR119 counter inactive
O=C(O)c1ccc2c(c1)C1C=CCC1C(c1ccc(F)cc1)N2 (stereo unspecified)	none
COc1ccc(C)cc1NC(=O)/C(C#N)=C/c1ccc(N2CCCCC2)o1	none
COc1cccc(/C=N/NC(=O)c2ccc(O)cc2)c1O	none
COc1ccc(-c2noc(CC(=O)Nc3ccc(C(C)C)cc3)n2)cc1	GPR151 ag 6.0 | GPR151 confirm inactive | GPR119 counter inactive
CCCC(c1nnnn1CCOC)N1CCN(c2cccc(C(F)(F)F)c2)CC1 (stereo unspecified)	GPR151 ag 5.4 | GPR151 confirm inactive | GPR119 counter inactive
COc1cccc(C(=O)O/N=C(\N)c2cccnc2)c1	none
Cc1cc(NCC2CCCO2)nc(Nc2ccc(N3CCOCC3)cc2)n1 (stereo unspecified)	GPR151 ag 4.9 | GPR151 confirm inactive | GPR119 counter inactive
CCc1cccc(C)c1NC(=O)Nc1cccs1	none
COc1ccc(NS(=O)(=O)c2ccc(Br)c(C(=O)Nc3ccccc3)c2)cc1	GPR151 ag 6.2 | GPR151 confirm inactive | GPR119 counter inactive
Cc1ccc(C(=O)c2oc3ccc(NC(=O)c4ccco4)cc3c2C)cc1	GPR151 ag 7.8 | GPR151 confirm inactive | GPR119 counter inactive
CCC(=O)Nc1ccc2nc(SCC(=O)Nc3ccccc3C(F)(F)F)sc2c1	none
C[C@@H](NCCc1ccc(O)cc1)[C@@H](O)c1ccc(O)cc1	GPR151 ag 6.4! | GPR151 confirm inactive | GPR119 counter inactive
CCCCC1=NN2C(=N)/C(=C/c3ccc(OCCOc4cccc(OC)c4)c(OCC)c3)C(=O)N=C2S1	none
CCN(CC)C(=O)NCc1noc2ccccc12	GPR151 ag 5.3 | GPR151 confirm inactive | GPR119 counter inactive
COC(=O)c1sc2nc3c(c(-c4cccs4)c2c1N)CCC3	none
COc1cccc(OC)c1C(=O)Nc1ccc(I)cc1Cl	none
CCN(CC)c1nc(NCCO)nc(N2CCN(c3ccccn3)CC2)n1	GPR151 ag 7.6 | GPR151 confirm inactive | GPR119 counter inactive
O=C(Oc1ccccc1)c1ccc(NC(=O)c2cc(S(=O)(=O)N3CCOCC3)ccc2Cl)cc1	none
C#Cc1cccc(N2C(=O)c3cc4ccccc4c(-c4ccccc4)c3C2=O)c1	GPR151 ag 5.4 | GPR151 confirm inactive | GPR119 counter inactive
Cc1cc(C)nc(Nc2n[nH]c(COc3ccccc3)n2)n1	GPR151 ag 5.7 | GPR151 confirm inactive | GPR119 counter inactive
O=C(COc1ccc2ccccc2c1)NNC(=O)c1cccc(Br)c1	none
Cc1nc(C)c(C(=O)Nc2ccc3c4c(cccc24)CC3)s1	none
O=C(NCC1COc2ccccc2O1)c1cc(S(=O)(=O)N2CCc3ccccc32)ccc1Sc1cccc(Cl)c1 (stereo unspecified)	none
